The values below come from PubChem BioAssay (NCI).

Compounds without any hit were thinned out: in the full panel of roughly 83,000, 20% have a hit.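 Step 1: grow cells in 96-well plates. Step 2: add test compound at a single concentration. Step 3: incubate 48 h. Step 4: record percent growth.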 Values without a mark were called inactive. Activity calls are given as the source filed them. How the source made its calls: active means growth percent below 10; inactive means the rest.

This assay has as its system HL-60(TB) leukemia. In words: NCI-60 one-dose screen, 48 h (100 = growth as untreated, 0 = no growth, -100 = all killed). The following applies: 10 µM unless noted.
Take `C=C(CBr)[C@@H]1CC[C@]2(C(=O)O)CC[C@]3(C)[C@H](CC[C@@H]4[C@@]5(C)CCC(=O)C(C)(C)[C@@H]5CC[C@]43C)[C@@H]12`: the growth was 71.7%. In the case of `C=C1C(=O)O[C@@H]2[C@H]3[C@H](COC(C)=O)[C@@H](OC(C)=O)C[C@H]3C(=C)[C@@H](O)C[C@@H]12`, the growth was 78.9%. The value for `COc1ccc(CCN=Cc2ccc(Cl)cc2)cc1OC` was 86.6%; that for `COc1cc(COC(=O)CCCCC[P+](c2ccccc2)(c2ccccc2)c2ccccc2)c(OC)c2c1OCO2` was -9.81% (active). Turning to `Cc1ccc(C(O)C2CC2)cc1` (stereo not drawn), the growth was 99.3%. Turning to `C#CC(F)(F)[C@]1(O)CC[C@H]2[C@@H]3CCC4=CC(=O)CCC4=C3[C@@H](c3ccc(C4CC4)cc3)C[C@@]21C`, the growth was -61.1% (active).

As for `COc1cc(/C=C/C(=O)c2ccc(Oc3ncnc4ccccc34)cc2)cc(OC)c1OC`, the growth was 54.3%. With `Cc1cccc2c(Nc3ccc(NS(C)(=O)=O)cc3)c3ccc([N+](=O)[O-])cc3nc12`, the growth is -27.2% (active).

Consider `N#CC1=C(N)Oc2c(ccc3ccccc23)C1c1cc(=O)oc2ccc(Cl)cc12` (stereo not drawn), for which the growth is -10.1% (active). The value for `CCCCCCCCCCC(C)Br` (stereo not drawn) was 93.1%; that for `O=C(N/N=c1/ccoc2cccnc12)N1CCN(c2ncccn2)CC1` was 44.2%; that for `CN(C)C(=S)N=Nc1c(O)[nH]c2ccccc12` was -40.3% (active). As to `CN(C)CCN1C(=O)c2cccc3c(-c4ccc5ncn(C6CCCCC6)c5c4)ccc(c23)C1=O`, the growth is 13.8%.
